According to PubChem BioAssay:
Active and inactive are the calls of the source. Cut-off read from the data, not from the text of the source: active = fold change permeability below about 0.7 or above about 1.3; inactive = in between.

Assay: modulators of brain endothelial barrier permeability, primary screen, cell-based, FITC-avidin fluorescence, HTS (AID 1963498); note: test concentration not given here
Conditions: actives lie on both sides
In the case of COC(=O)C1=C(C)NC(C)=C(C(=O)OCCN(C)Cc2ccccc2)C1c1cccc([N+](=O)[O-])c1 (centres undefined), the fold change permeability is reported as 1 (inactive).
In the case of Nn1nnc2ccccc21, the fold change permeability is reported as 0.9 (inactive).
With NC[C@@H]1O[C@H](C23CC4CC(CC(C4)C2)C3)Cc2c1ccc(O)c2O the fold change permeability was 1.1 (inactive).
For CCN(CC)CCNC(=O)c1cc(Cl)c(N)cc1OC, the fold change permeability was 0.9 (inactive).
With CC(=O)OCC(=O)[C@@]1(O)CC[C@H]2[C@@H]3CCC4=CC(=O)CC[C@]4(C)[C@H]3C(=O)C[C@@]21C the fold change permeability was 0.9 (inactive).
In the case of N#C/C(=C1/SC[C@@H](c2ccc(Cl)cc2Cl)S1)n1ccnc1, the fold change permeability is reported as 1.6 (active).
For OCCN1CCN(CCCN2c3ccccc3C=Cc3ccccc32)CC1, the fold change permeability was 1.2 (inactive).
With Cc1cc(Cl)ccc1OCCCC(=O)NO the fold change permeability was 1 (inactive).
In the case of COc1cc2c(cc1O)CC[C@@H]1[C@@H]2CC[C@]2(C)[C@@H](O)CC[C@@H]12, the fold change permeability is reported as 1.3 (active).
With Cc1cccc(C)c1OCC(C)N (centres undefined) the fold change permeability was 0.8 (inactive).
For Cc1cc(C(C)(C)C)c(O)c(C)c1CC1=NCCN1, the fold change permeability was 0.8 (inactive).
For COCc1nc2c([nH]1)c(=O)n(C)c(=O)n2CC(C)C, the fold change permeability was 0.8 (inactive).
For CC(C)c1ccc2oc3nc(N)c(C(=O)O)cc3c(=O)c2c1, the fold change permeability was 1 (inactive).
For CC(C)NNC(=O)c1ccncc1, the fold change permeability was 0.6 (active).
In the case of CN(C)CCCN1c2ccccc2CCc2ccc(Cl)cc21, the fold change permeability is reported as 1.1 (inactive).
For CCCCCOC(=O)Nc1nc(=O)n([C@@H]2O[C@H](C)[C@@H](O)[C@H]2O)cc1F, the fold change permeability was 1.4 (active).
In the case of CC(C)(C)c1ccc(C(=O)Nc2ccc(Nc3ccccc3)cc2)cc1, the fold change permeability is reported as 1 (inactive).
For C[C@@](Cc1ccc(O)c(O)c1)(NN)C(=O)O, the fold change permeability was 1.2 (inactive).
For CC(C)NCC(O)COc1ccc(COCCOC(C)C)cc1 (centres undefined), the fold change permeability was 0.8 (inactive).
With COc1cc2nc(N3CCCC3)nc(NCCCCCN3CCCC3)c2cc1OC the fold change permeability was 1.2 (inactive).
For N=c1nc(N2CCCCC2)cc(N)n1O, the fold change permeability was 0.9 (inactive).
With CN1Cc2sccc2C(c2ccc(O)c(O)c2)C1 (centres undefined) the fold change permeability was 1 (inactive).
For O=C(c1ccc(F)cc1)C1CCN(CCn2c(=O)[nH]c3ccccc3c2=O)CC1, the fold change permeability was 1.2 (inactive).
In the case of O=C(O)/C=C/c1ccc(O)c(O)c1, the fold change permeability is reported as 0.8 (inactive).
